Data taken from PubChem BioAssay (Tox21).
Values joined by “and” are separate entries in the source; they are usually repeats but may differ in a detail not shown here. Equal entries are not always repeated. Records with an inconclusive call do not appear. Where a structure was tested more than once in an assay, its records may differ in their call. Active and inactive are the calls of the source. Unless noted, calls come from the whole dose curve; as a rule, active = well fitted curve in the direction sought with a large enough effect in the repeat runs; inconclusive = weak or mixed curves; inactive = no such curve, though single readings can be large; an effect the other way counts as inactive or inconclusive.

Experiments:
[1] = qHTS assay to identify small molecule agonists of the peroxisome proliferator-activated receptor delta (PPARd) signaling pathway - cell viability counter screen (AID 743211); note: nearly all actives have a fitted effect of over 55% in size; note: potency is the fitted concentration of half-maximal effect
How it was run: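 PPARd-bla HEK293H cells (UAS-beta-lactamase reporter) were treated with compounds for 17 h at 37 C. Viability was then read in the same wells by CellTiter-Glo luminescence after 30 min at room temperature.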

[2] = molecular target: Peroxisome proliferator-activated receptor delta (Homo sapiens) (UniProt Q03181); assay: qHTS assay to identify small molecule agonists of the peroxisome proliferator-activated receptor delta (PPARd) signaling pathway (AID 743212; calls by dose curve)
How it was run: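 Beta-lactamase reporter read by fluorescence (LiveBLAzer B/G FRET, 2 h, room temperature). Test agents, in DMSO, incubated at 37 C with PPARd-bla HEK293H cells.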

[3] = qHTS assay to identify small molecule antagonists of the peroxisome proliferator-activated receptor delta (PPARd) signaling pathway - cell viability counter screen (AID 743213); note: nearly all actives have a fitted effect of over 50% in size; note: potency is the fitted concentration of half-maximal effect
How it was run: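 HEK293H PPARd UAS-bla cells, 5 h pre-incubation, compound + L165041 300 nM final, 17 h 37 C; B/G FRET substrate 2 h RT; then CellTiter-Glo 30 min RT, luminescence.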

[4] = molecular target: Peroxisome proliferator-activated receptor delta (Homo sapiens) (UniProt Q03181); assay: qHTS assay to identify small molecule antagonists of the peroxisome proliferator-activated receptor delta (PPARd) signaling pathway (AID 743215; active = well fitted inhibition curve with a large enough effect in the signal ratio in the repeat runs, not every such curve was filed as active; the % refers to the signal ratio;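 note: cells stimulated with agonist L165041 at 300 nM final during compound exposure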; note: potency is the fitted concentration of half-maximal effect)
How it was run: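 Fluorescence from cleaved LiveBLAzer B/G FRET substrate (2 h, room temperature) reports PPARd-driven beta-lactamase in HEK293H UAS-bla cells. Cells had been treated 17 h at 37 C with compound plus 300 nM final L165041.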

[5] = qHTS assay to identify small molecule antagonists of the farnesoid-X-receptor (FXR) signaling pathway - cell viability counter screen (AID 743221; active = well fitted cell-killing curve with a large enough effect in the repeat runs, not every such curve was filed as active; note: nearly all actives have a fitted effect of over 50% in size; note: potency is the fitted concentration of half-maximal effect)
How it was run: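 FXR-UAS-bla HEK 293T cells were treated with test compounds plus chenodeoxycholic acid (50 uM final) for 16 h at 37 C. Cell viability in the same wells was then read as CellTiter-Glo luminescence after 30 min at room temperature.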

[6] = qHTS assay to identify small molecule agonists of the vitamin D receptor (VDR) signaling pathway - cell viability counter screen (AID 743224); note: nearly all actives have a fitted effect of over 50% in size; note: potency is the fitted concentration of half-maximal effect
How it was run: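 In parallel with the bla FRET readout, cytotoxicity toward VDR-bla cells after 16 h compound exposure was assessed by CellTiter-Glo, with luminescence recorded after a 30 min room-temperature incubation.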

[7] = qHTS assay to identify small molecule antagonists of the vitamin D receptor (VDR) signaling pathway - cell viability counter screen (AID 743225); note: nearly all actives have a fitted effect of over 50% in size; note: potency is the fitted concentration of half-maximal effect
How it was run: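 VDR-bla HEK 293T cells, 4 h pre-incubation at 37C, then compound plus 1-alpha,25-dihydroxyvitamin D3 (3 nM final) for 16 h. After the beta-lactamase FRET read, CellTiter-Glo was added to the same wells; luminescence after 30 min at room temperature.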

[8] = qHTS assay to identify small molecule agonists of the NFkB signaling pathway - cell viability counter screen (AID 1159515; calls by dose curve; note: nearly all actives have a fitted effect of over 55% in size; note: potency is the fitted concentration of half-maximal effect)
How it was run: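 Plate 2,000 NFkB-bla ME-180 cells/well; incubate overnight. Add compounds, 5 hr at 37 C. Add FRET substrate, 1.5 hr RT. Add CellTiter-Glo, 30 min RT; read luminescence.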

[9] = qHTS assay to identify small molecule agonists of the endoplasmic reticulum stress response signaling pathway (AID 1159516; active = well fitted activation curve with a large enough effect in the signal ratio in the repeat runs, not every such curve was filed as active; the % refers to the signal ratio)
How it was run: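 Beta-lactamase expression from the ER stress response element in HeLa reporter cells is quantified with the LiveBLAzer B/G FRET substrate, read at 405 nm excitation after 2 hr at room temperature, following 5 hr compound treatment at 37 C.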

[10] = qHTS assay to identify small molecule agonists of the endoplasmic reticulum stress response signaling pathway - cell viability counter screen (AID 1159517; calls by dose curve; note: nearly all actives have a fitted effect of over 50% in size; note: potency is the fitted concentration of half-maximal effect)
How it was run: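 Cytotoxicity of test compounds toward ESRE-bla HeLa cells was assessed after 5 hr exposure. The luminescent CellTiter-Glo signal was measured 30 min after reagent addition.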

[11] = qHTS assay to identify small molecule antagonists of the retinoid-related orphan receptor gamma (ROR-gamma) signaling pathway - cell viability counter screen (AID 1159520); note: nearly all actives have a fitted effect of over 50% in size; note: potency is the fitted concentration of half-maximal effect
How it was run: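 Tet-on ROR gamma CHO cells (1,000/well) were plated 4 hr, given compounds in DMSO for 2 hr at 37 C, then induced with 1 uM final doxycycline for 16 hr. Viability was read as ATP by CellTiter-Glo luminescence after 30 min.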

[12] = molecular target: Nuclear receptor ROR-gamma (Homo sapiens) (UniProt P51449); assay: qHTS assay to identify small molecule antagonists of the retinoid-related orphan receptor gamma (ROR-gamma) signaling pathway (AID 1159521; note: nearly all actives have a fitted effect of over 50% in size; note: potency is the fitted concentration of half-maximal effect)
How it was run: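 Tet-on RORγ CHO cells carrying a ROR response element–luciferase reporter were pretreated with compounds for 2 h, then induced with 1 uM (final) doxycycline hyclate for 16 h at 37 C. Antagonism was read as decreased ONE-Glo luminescence.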

[13] = qHTS assay to identify small molecule agonists of the AP-1 signaling pathway - cell viability counter screen (AID 1159525; calls by dose curve; note: nearly all actives have a fitted effect of over 55% in size; note: potency is the fitted concentration of half-maximal effect)
How it was run: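 Each titration point was normalised to DMSO and tetra n-octyl ammonium bromide controls. The read was Cell Titer Glo luminescence after 30 min at RT, following 5 h compound exposure of ME-180 AP-1-bla cells at 37 °C.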

[14] = qHTS assay to identify small molecule agonists of the AP-1 signaling pathway (AID 1159526; calls by dose curve)
[15] = molecular target: Bile acid receptor (Homo sapiens) (UniProt Q96RI1); assay: qHTS assay to identify small molecule antagonists of the farnesoid-X-receptor (FXR) signaling pathway (AID 743217; active = well fitted inhibition curve with a large enough effect in the signal ratio in the repeat runs, not every such curve was filed as active; the % refers to the signal ratio; note: potency is the fitted concentration of half-maximal effect)
How it was run: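 FRET fluorescence after 2 h room-temperature LiveBLAzer loading gives the readout. Prior step: FXR-bla HEK 293T cells, seeded and incubated 5 h, received test compounds plus 50 uM final CDCA for 16 h at 37 °C.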

[16] = molecular target: Bile acid receptor (Homo sapiens) (UniProt Q96RI1); assay: qHTS assay to identify small molecule agonists of the farnesoid-X-receptor (FXR) signaling pathway (AID 743220; active = well fitted activation curve with a large enough effect in the signal ratio in the repeat runs, not every such curve was filed as active; the % refers to the signal ratio)
How it was run: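 FXR-UAS-bla HEK 293T cells carrying a UAS-driven beta-lactamase reporter were plated for 5 h at 37C/5% CO2, then exposed to DMSO-dissolved Tox21 10K compounds for 16 h at 37C. A LiveBLAzer B/G FRET substrate was loaded for 2 h at room temperature before fluorescence reading.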

[17] = molecular target: Vitamin D3 receptor (Homo sapiens) (UniProt P11473); assay: qHTS assay to identify small molecule agonists of the vitamin D receptor (VDR) signaling pathway (AID 743222; calls by dose curve)
How it was run: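 Following 4 h attachment at 37C, VDR-bla cells (2,000 per well) received DMSO-dissolved compounds or controls. After 16 h incubation, LiveBLAzer B/G FRET substrate was added and fluorescence read 2 h later at room temperature.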

[18] = molecular target: Vitamin D3 receptor (Homo sapiens) (UniProt P11473); assay: qHTS assay to identify small molecule antagonists of the vitamin D receptor (VDR) signaling pathway (AID 743223; active = well fitted inhibition curve with a large enough effect in the signal ratio in the repeat runs, not every such curve was filed as active; the % refers to the signal ratio; note: potency is the fitted concentration of half-maximal effect)
How it was run: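 VDR-bla cells were plated, incubated 4 h at 37C, then given compound and 1alpha,25-dihydroxyvitamin D3 (3 nM final). After 16 h at 37C, LiveBLAzer B/G FRET substrate was added for 2 h at room temperature and fluorescence read.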

[19] = qHTS assay to identify small molecule agonists of the farnesoid-X-receptor (FXR) signaling pathway - cell viability counter screen (AID 743218); note: nearly all actives have a fitted effect of over 45% in size; note: potency is the fitted concentration of half-maximal effect
How it was run: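 Readout: CellTiter-Glo luminescence, 30 min RT, multiplexed after the FXR-bla FRET reading. HEK 293T FXR-UAS-bla cells received compound 5 h post-plating and were incubated 16 h at 37 C.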

[20] = molecular target: Retinoic acid receptor RXR-alpha (Homo sapiens) (UniProt P19793); assay: qHTS assay to identify small molecule agonists of the RXR signaling pathway (AID 1159527; calls by dose curve; note: nearly all actives have a fitted effect of over 35% in size)
How it was run: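 GeneBLAzer RXR-alpha-UAS-bla HEK 293T cells in medium with 2% charcoal-stripped FBS, pre-incubated 5 hr at 37 C, then exposed to compounds 16 hr. Beta-lactamase reporter read by FRET substrate, 2 hr room temperature, 460/530 nm emission.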

Measured: Potency

Vitamin D3 receptor (Homo sapiens), sequence (P11473 whole entry, looked up): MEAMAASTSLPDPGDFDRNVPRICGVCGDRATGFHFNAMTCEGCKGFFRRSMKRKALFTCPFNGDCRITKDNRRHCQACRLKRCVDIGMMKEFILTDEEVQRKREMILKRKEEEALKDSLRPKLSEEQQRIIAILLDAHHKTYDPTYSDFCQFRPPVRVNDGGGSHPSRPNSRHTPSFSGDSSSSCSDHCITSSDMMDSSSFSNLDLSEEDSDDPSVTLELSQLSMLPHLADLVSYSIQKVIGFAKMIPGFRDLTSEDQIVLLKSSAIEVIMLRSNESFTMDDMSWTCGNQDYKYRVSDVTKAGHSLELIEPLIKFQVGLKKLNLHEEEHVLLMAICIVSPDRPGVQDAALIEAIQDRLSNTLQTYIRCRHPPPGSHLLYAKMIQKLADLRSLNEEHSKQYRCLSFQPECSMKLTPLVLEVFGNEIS
Retinoic acid receptor RXR-alpha (Homo sapiens), sequence (P19793 whole entry, looked up): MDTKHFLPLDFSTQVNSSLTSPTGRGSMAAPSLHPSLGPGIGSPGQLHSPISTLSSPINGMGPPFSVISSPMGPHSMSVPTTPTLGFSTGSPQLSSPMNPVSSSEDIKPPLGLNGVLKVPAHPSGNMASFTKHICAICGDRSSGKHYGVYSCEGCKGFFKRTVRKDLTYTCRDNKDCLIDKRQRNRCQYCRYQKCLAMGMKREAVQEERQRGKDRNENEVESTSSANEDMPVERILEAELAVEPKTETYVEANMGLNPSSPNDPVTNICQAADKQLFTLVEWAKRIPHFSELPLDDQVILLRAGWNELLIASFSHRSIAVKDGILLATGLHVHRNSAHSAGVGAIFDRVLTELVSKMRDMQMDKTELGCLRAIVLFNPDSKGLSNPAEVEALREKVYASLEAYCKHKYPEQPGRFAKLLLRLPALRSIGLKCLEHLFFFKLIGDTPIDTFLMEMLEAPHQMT
Peroxisome proliferator-activated receptor delta (Homo sapiens), sequence (Q03181 whole entry, looked up): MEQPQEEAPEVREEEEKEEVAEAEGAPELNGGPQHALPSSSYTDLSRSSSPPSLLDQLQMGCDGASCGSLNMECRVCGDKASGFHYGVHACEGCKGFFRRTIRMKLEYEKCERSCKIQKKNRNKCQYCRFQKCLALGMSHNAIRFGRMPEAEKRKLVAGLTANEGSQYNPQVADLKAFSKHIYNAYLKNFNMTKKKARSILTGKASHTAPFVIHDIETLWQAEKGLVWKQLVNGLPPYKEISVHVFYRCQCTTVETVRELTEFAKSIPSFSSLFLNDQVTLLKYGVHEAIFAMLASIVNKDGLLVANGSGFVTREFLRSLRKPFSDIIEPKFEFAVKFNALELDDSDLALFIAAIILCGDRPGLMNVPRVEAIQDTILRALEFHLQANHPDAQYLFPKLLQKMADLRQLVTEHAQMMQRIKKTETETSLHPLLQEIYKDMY
Bile acid receptor (Homo sapiens), sequence (Q96RI1 whole entry, looked up): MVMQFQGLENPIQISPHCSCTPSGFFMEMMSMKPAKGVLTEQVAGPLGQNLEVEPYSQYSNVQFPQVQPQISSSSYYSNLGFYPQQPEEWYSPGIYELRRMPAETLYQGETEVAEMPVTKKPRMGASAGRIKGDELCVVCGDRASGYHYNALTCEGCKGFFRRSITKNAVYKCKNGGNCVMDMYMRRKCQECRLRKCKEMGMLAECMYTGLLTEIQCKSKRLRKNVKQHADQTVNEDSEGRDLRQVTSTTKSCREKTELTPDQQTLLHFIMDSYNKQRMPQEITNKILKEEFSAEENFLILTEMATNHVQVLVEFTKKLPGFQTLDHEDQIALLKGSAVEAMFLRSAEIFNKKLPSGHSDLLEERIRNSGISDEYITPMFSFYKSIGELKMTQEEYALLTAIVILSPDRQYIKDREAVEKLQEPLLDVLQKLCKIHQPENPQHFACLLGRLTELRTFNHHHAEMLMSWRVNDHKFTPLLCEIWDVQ

CCNc1nc(Cl)nc(NC(C)(C)C#N)n1
not listed: [15] | [16] | [17] | [18] | [19] | [20]
inactive: all other assays above

O=C1CCCO1
not listed: [19] | [20]
inactive: all other assays above

C=CC(Cl)CCl (stereo unspecified)
not listed: [2] | [3] | [4]
inactive: all other assays above

O=C(O)CF
not listed: [2] | [4] | [5] | [15] | [16] | [19]
inactive: all other assays above

COc1ccc(CO)cc1
not listed: [2] | [3] | [4] | [5]
inactive: all other assays above

CCOS(=O)(=O)OCC
not listed: [3] | [15] | [16] | [19]
inactive: all other assays above

COP(=O)(NC(C)=O)SC (stereo unspecified)
not listed: [3] | [15] | [16] | [19]
inactive: all other assays above

CCCCOCCOC(C)=O
not listed: [3] | [4]
inactive: all other assays above

CCCCCCCCCc1ccc(O)cc1
61.8 µM (active) and inactive: [11]
inactive: [1] | [3] | [4] | [17] | [18] | [7] | [8] | [9] | [10]

CCOP(=O)(O)OCC (tested in a mixture with another compound)
inactive and 24.3 µM (active): [10]
inactive and 43.3 µM (active): [19]
inactive and 54 µM (active): [11]
inactive and 48.6 µM (active): [5] | [13]
inactive and 54.5 µM (active): [8]
inactive: [9] | [14] | [20]
inactive and 21.7 µM (active): [1]
inactive and 17.2 µM (active): [6]
inactive and 19.3 µM (active): [3]

Cc1cccc(N=Nc2ccc(N(C)C)cc2)c1
not listed: [5] | [9] | [15] | [16]
inactive: all other assays above

CCC[CH2][Sn]([Cl])([Cl])[CH2]CCC
active: [1] 198 nM and 61.6 nM | [5] 222 nM and 123 nM | [6] 249 nM and 77.6 nM | [7] 1.11 µM and 275 nM | [8] 3.13 µM and 2.45 µM | [10] 125 nM and 38.9 nM | [11] 155 nM and 122 nM | [12] 77.9 nM and 96.9 nM

Oc1ccc(Cl)cc1Cc1ccccc1
44.2 µM (active) and inactive: [3]
inactive: [2] | [4] | [6] | [9]
49 µM (active) and inactive: [10]
active: [1] 54.9 µM | [8] 54.9 µM and 49.6 µM | [13] 54.9 µM and 44.2 µM
61.1 µM (active) and inactive: [11]
60.5 µM (active) and inactive: [19]

CCOP(=S)(OCC)SCn1c(=O)oc2cc(Cl)ccc21
active: [12] 32.9 µM
not listed: [2] | [4] | [14] | [19] | [20]
inactive: all other assays above

NN=C(N)N
not listed: [2] | [4] | [5] | [12] | [15] | [16] | [17] | [18]
inactive: all other assays above

CC(C)=CC1C(C(=O)OCN2C(=O)C3=C(CCCC3)C2=O)C1(C)C (stereo unspecified)
inactive: [1] | [3] | [17] | [18] | [6] | [7] | [8] | [9] | [10] | [11] | [13]

CC[n+]1c(-c2ccccc2)c2cc(N)ccc2c2ccc(N)cc21
active: [1] 24.4 µM | [4] 24.4 µM and 23.7 µM | [15] 7.73 µM and 5.31 µM | [19] 614 nM | [18] 12 µM | [6] 21.8 µM
not listed: [3] | [16] | [20]
inactive: all other assays above

[Cl-].[Cl-].[Cl-].[Fe+3]
not listed: [2] | [3] | [4] | [12] | [15] | [16] | [17] | [18]
inactive: all other assays above

CN(C)c1ccccc1
not listed: [2] | [4] | [12]
inactive: all other assays above

CC(C)(c1ccccc1)c1ccc(O)cc1
active: [1] 54.5 µM | [8] 43.3 µM and 54.9 µM | [12] 60.6 µM
inactive: [2] | [3] | [15] | [16] | [5] | [17] | [18] | [6] | [9]

c1ccc2c(c1)Nc1ccccc1S2
not listed: [5] | [14] | [15] | [16] | [17] | [18] | [19]
inactive: all other assays above

O=[N+]([O-])c1ccc(Cl)c([N+](=O)[O-])c1
active: [1] 19.8 µM and 19.5 µM | [3] 24.9 µM and 19.5 µM | [19] 54900 nM | [18] 22.2 µM and 21.9 µM | [6] 14 µM and 17.4 µM | [7] 19.8 µM and 19.5 µM | [8] 49.7 µM and 54.9 µM | [10] 22.2 µM and 49 µM | [11] 49.3 µM and 21.7 µM | [12] 6.21 µM and 6.86 µM | [13] 35.2 µM and 34.7 µM
